Values joined by “and” are separate entries in the source; they are usually repeats but may differ in a detail not shown here. Equal values may be shown once. Records with an inconclusive call do not appear. Active and inactive are the calls of the source. The call rests on the fitted dose curve; in most records, active means well fitted curve in the direction sought with a large enough effect in the repeat runs; inconclusive means weak or mixed curves; inactive means no such curve, though single readings can be large; an effect the other way counts as inactive or inconclusive.
Columns and labels:
[1] = qHTS assay for identifying genotoxic compounds that show differential cytotoxicity against isogenic chicken DT40 cell lines with known DNA damage response pathways - wild type cell line (AID 743012); further: nearly all actives have a fitted effect of over 60% in size; further: potency means the concentration at half of the fitted maximal effect
How it was run: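 Using parental DT40 (300 cells/well), compounds delivered in DMSO incubate 40 h at 37 C/5% CO2. CellTiter-Glo reagent then stands 30 min at room temperature, and luminescence gives cell viability.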

[2] = qHTS assay for identifying genotoxic compounds that show differential cytotoxicity against isogenic chicken DT40 cell lines with known DNA damage response pathways - Rev3 mutant cell line (AID 743014); further: nearly all actives have a fitted effect of over 55% in size; further: potency means the concentration at half of the fitted maximal effect
[3] = qHTS assay for identifying genotoxic compounds that show differential cytotoxicity against isogenic chicken DT40 cell lines with known DNA damage response pathways - Rad54/Ku70 mutant cell line (AID 743015); further: nearly all actives have a fitted effect of over 60% in size; further: potency means the concentration at half of the fitted maximal effect
[4] = qHTS assay to identify small molecule antagonists of the androgen receptor (AR) signaling pathway - cell viability counter screen (AID 743033; further: nearly all actives have a fitted effect of over 45% in size; further: potency means the concentration at half of the fitted maximal effect)
[5] = qHTS assay to identify small molecule antagonists of the androgen receptor (AR) signaling pathway using the MDA cell line - cell viability counter screen (AID 743041; further: nearly all actives have a fitted effect of over 45% in size; further: potency means the concentration at half of the fitted maximal effect)
How it was run: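 R1881-driven MDA-kb2 AR-luc cells, 3,000/well, were dosed with library compounds for 16 h; cell health came from CellTiter-Fluor fluorescence in the reporter wells.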

[6] = qHTS assay to identify small molecule antagonists of the thyroid receptor (TR) signaling pathway - cell viability counter screen (AID 743064); further: potency means the concentration at half of the fitted maximal effect; nearly all actives have a fitted effect of over 50% in size
How it was run: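 GH3.TRE-Luc rat pituitary cells carrying a TRE-luciferase reporter were treated with compound plus 1 nM T3 (final) for 23.5 h at 37 °C. Viability was then read in the same wells by CellTiter-Fluor fluorescence after a further 30 min.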

[7] = qHTS assay to identify small molecule antagonists of the thyroid receptor (TR) signaling pathway (AID 743065); further: nearly all actives have a fitted effect of over 55% in size; further: potency means the concentration at half of the fitted maximal effect
How it was run: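 Antagonism measured as loss of luciferase signal in GH3 cells stably carrying a TRE-luciferase reporter, co-treated with compound and T3 (1 nM final) for 23.5 h at 37 C. Viability was read in the same well by CellTiter-Fluor.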

[8] = target: Androgen receptor (Homo sapiens) (UniProt P10275); test: qHTS assay to identify small molecule agonists of the androgen receptor (AR) signaling pathway using the MDA cell line (AID 743040; further: nearly all actives have a fitted effect of over 20% in size)
Chain of Androgen receptor (Homo sapiens) (P10275 whole entry, looked up): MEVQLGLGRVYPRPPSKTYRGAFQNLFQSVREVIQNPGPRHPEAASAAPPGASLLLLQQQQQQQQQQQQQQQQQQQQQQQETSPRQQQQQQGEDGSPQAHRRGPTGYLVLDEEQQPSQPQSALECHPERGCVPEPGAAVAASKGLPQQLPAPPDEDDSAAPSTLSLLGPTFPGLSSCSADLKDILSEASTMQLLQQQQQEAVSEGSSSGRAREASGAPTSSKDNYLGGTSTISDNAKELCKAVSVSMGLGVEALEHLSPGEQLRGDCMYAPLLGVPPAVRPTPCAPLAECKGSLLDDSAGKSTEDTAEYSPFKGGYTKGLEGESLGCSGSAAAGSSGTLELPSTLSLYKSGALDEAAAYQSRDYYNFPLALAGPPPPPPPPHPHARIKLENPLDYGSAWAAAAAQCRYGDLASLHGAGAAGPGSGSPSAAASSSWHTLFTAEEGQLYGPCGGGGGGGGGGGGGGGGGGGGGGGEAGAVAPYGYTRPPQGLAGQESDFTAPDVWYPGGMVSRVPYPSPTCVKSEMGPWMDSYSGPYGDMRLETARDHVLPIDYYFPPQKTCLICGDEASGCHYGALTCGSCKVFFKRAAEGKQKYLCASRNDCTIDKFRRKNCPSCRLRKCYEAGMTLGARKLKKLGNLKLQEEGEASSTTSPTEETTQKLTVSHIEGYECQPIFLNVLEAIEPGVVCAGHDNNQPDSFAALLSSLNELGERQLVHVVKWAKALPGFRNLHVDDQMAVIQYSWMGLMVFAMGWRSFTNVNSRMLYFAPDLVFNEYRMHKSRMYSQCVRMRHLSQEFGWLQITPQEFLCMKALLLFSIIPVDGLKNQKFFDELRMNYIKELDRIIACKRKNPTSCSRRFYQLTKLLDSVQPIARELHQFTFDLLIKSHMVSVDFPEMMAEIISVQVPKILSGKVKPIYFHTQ
How it was run: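 After a 5 h incubation at 37C and 0% CO2, MDA-kb2 reporter cells were dosed with compounds in DMSO and kept 16 h under the same conditions. Luciferase activity was then read as luminescence with ONE-Glo.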

[9] = target: Androgen receptor (Homo sapiens) (UniProt P10275); test: qHTS assay to identify small molecule antagonists of the androgen receptor (AR) signaling pathway using the MDA cell line (AID 743042; further: nearly all actives have a fitted effect of over 55% in size; further: potency means the concentration at half of the fitted maximal effect)
How it was run: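 Antagonist mode: compounds plus R1881 agonist added to MDA-kb2 AR-luc cells, incubated 16 h at 37C. Luciferase reporter luminescence quantified, with multiplexed CellTiter-Fluor readout for cell viability.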

SMILES	Potency [1]	Potency [2]	Potency [3]	Potency [4]	Potency [5]	Potency [6]	Potency [7]	Potency [8]	Potency [9]
CCCCCCCCCCCCCC[n+]1ccccc1	0.122 µM (active)	0.077 µM (active)	0.109 µM (active)	12.3 µM (active)	4.33 µM (active)	6.86 µM (active)	2.43 µM (active)		
CC(O)C#CC(C)O (stereo unspecified)	9.59 µM (active)	7.62 µM (active)	10.8 µM (active)	48.5 µM (active)	inactive		60.5 µM (active)		
O[C@@H](c1cc(C(F)(F)F)nc2c(C(F)(F)F)cccc12)[C@H]1CCCCN1	4.73 µM (active)	4.73 µM (active)	5.31 µM (active)	23.9 µM (active)		5.96 µM (active)	5.96 µM (active)		
CC(=O)OC(OC(C)=O)c1ccc([N+](=O)[O-])o1	19.7 µM (active)	5.54 µM (active)	15.6 µM (active)	22.3 µM (active)		13.9 µM (active)	13.9 µM (active)		
CNCC[C@H](Oc1cccc2ccccc12)c1cccs1	5.31 µM (active)	9.44 µM (active)	9.44 µM (active)		24.8 µM (active)		7.5 µM (active)		
C=CC(=O)OCCOCC(CC)(COCCOC(=O)C=C)COCCOC(=O)C=C	6.37 µM (active)	4.51 µM (active)	5.06 µM (active)	22.8 µM (active)			inactive		
CCN(CC)CCOC(=O)C1(C2CCCCC2)CCCCC1	26.6 µM (active)	21.1 µM (active)	23.7 µM (active)				23.7 µM (active)	inactive	inactive
CN(Cc1cc(Br)cc(Br)c1N)C1CCCCC1	10.6 µM (active)	6.68 µM (active)	10.6 µM (active)		inactive				
CC(C(O)c1ccccc1)N(C)CCOC(c1ccccc1)c1ccccc1 (stereo unspecified)	5.31 µM (active)	8.41 µM (active)	9.44 µM (active)		26.6 µM (active)	11.9 µM (active)	16.8 µM (active)		
CC(C)(C)c1cc(/C=C2\SC(=N)NC2=O)cc(C(C)(C)C)c1O	43.3 µM (active)	61.1 µM (active)	17.2 µM (active)			21.7 µM (active)	13.7 µM (active)		
CC1=C(/C=C/C(C)=C/C=C/C(C)=C\C=O)C(C)(C)CCC1	14.5 µM (active)	14.5 µM (active)	13 µM (active)	29.3 µM (active)	inactive	25.8 µM (active)	29 µM (active)		
CN(C)CCCN1c2ccccc2Sc2ccc(C(F)(F)F)cc21	7.5 µM (active)	8.41 µM (active)	11.9 µM (active)			9.44 µM (active)	10.6 µM (active)		
CC(C)(c1cc(Br)c(O)c(Br)c1)c1cc(Br)c(O)c(Br)c1	57.9 µM (active)	60.9 µM (active) and 64.9 µM (active)	51.6 µM (active)		inactive	27.2 µM (active)	27.2 µM (active) and 48.4 µM (active) and 51.6 µM (active)		
C/C=C/C=N/NC(=O)c1ccncc1	inactive	inactive	inactive	inactive	inactive		inactive		
COc1ccccc1OCCNCC(O)COc1cccc2[nH]c3ccccc3c12 (stereo unspecified)	26.6 µM (active)	29.8 µM (active)	29.8 µM (active)			29.8 µM (active)			
O=C(c1ccccc1)c1cc(Cl)ccc1O	inactive	inactive	inactive		inactive		inactive		
CC(C)c1ccc(O)c(C(C)C)c1	54.5 µM (active)	54.5 µM (active)	48.6 µM (active)	49 µM (active)	inactive				
NC(=O)c1nc(-c2cccc(-c3cc(F)ccc3OCC(F)(F)C(F)(F)F)c2)n[nH]1	17.2 µM (active)	24.3 µM (active)	13.7 µM (active)	21.9 µM (active)	61.1 µM (active)				61.1 µM (active)
O=C1C=CC(=O)N1c1ccccc1	1.09 µM (active)	1.22 µM (active)	1.37 µM (active)	12.3 µM (active)	48.6 µM (active)	4.86 µM (active)	4.86 µM (active)		27.3 µM (active)
CCCCCCC(C)Nc1ccc(Nc2ccccc2)cc1 (stereo unspecified)	17.2 µM (active)	15.4 µM (active)	17.2 µM (active)		inactive		43.3 µM (active)		
O=C1Nc2ccc(Cl)cc2[C@@](C#CC2CC2)(C(F)(F)F)O1	26.6 µM (active)	26.6 µM (active)	21.1 µM (active)		inactive	29.8 µM (active)			
CCC(C)c1cc([N+](=O)[O-])cc([N+](=O)[O-])c1OC(=O)OC(C)C (stereo unspecified)	30.6 µM (active)	48.6 µM (active)	30.6 µM (active)		54.5 µM (active)		21.7 µM (active)	inactive	27.3 µM (active)
CCCCCCOc1ccc(O)cc1	6.11 µM (active)	5.45 µM (active)	7.7 µM (active)		inactive	12.2 µM (active)	6.86 µM (active)		inactive
CCN(CC)CCOc1ccc(C(O)(Cc2ccc(Cl)cc2)c2ccc(C)cc2)cc1 (stereo unspecified)	2.11 µM (active)	2.11 µM (active)	2.98 µM (active)	16.9 µM (active)			7.5 µM (active)		
C[n+]1c2cc(N)ccc2cc2ccc(N)cc21 (tested in a mixture with another compound)	5.96 µM (active)	1.68 µM (active)	2.66 µM (active)				6.68 µM (active)		
